According to the supplement of paper PMC11732987, “Enantioselective OTUD7B fragment discovery through chemoproteomics screening and high-throughput optimisation” (Communications Chemistry, 2025):

How the values were obtained:
Experiment in all cases: log2 ratio of Biotin-Ahx-Ub-VS probe labelling (fragment/DMSO); higher = less target engagement (more negative = stronger competition), active = hit call of the paper (q ≤ 0.05, log2 ratio ≤ -1)
Details in all cases: compound concentration: 200 uM; treatment time: 3 h
USP42 = target: T1, USP42 (UniProt Q9H9J4)
T1 sequence (whole entry): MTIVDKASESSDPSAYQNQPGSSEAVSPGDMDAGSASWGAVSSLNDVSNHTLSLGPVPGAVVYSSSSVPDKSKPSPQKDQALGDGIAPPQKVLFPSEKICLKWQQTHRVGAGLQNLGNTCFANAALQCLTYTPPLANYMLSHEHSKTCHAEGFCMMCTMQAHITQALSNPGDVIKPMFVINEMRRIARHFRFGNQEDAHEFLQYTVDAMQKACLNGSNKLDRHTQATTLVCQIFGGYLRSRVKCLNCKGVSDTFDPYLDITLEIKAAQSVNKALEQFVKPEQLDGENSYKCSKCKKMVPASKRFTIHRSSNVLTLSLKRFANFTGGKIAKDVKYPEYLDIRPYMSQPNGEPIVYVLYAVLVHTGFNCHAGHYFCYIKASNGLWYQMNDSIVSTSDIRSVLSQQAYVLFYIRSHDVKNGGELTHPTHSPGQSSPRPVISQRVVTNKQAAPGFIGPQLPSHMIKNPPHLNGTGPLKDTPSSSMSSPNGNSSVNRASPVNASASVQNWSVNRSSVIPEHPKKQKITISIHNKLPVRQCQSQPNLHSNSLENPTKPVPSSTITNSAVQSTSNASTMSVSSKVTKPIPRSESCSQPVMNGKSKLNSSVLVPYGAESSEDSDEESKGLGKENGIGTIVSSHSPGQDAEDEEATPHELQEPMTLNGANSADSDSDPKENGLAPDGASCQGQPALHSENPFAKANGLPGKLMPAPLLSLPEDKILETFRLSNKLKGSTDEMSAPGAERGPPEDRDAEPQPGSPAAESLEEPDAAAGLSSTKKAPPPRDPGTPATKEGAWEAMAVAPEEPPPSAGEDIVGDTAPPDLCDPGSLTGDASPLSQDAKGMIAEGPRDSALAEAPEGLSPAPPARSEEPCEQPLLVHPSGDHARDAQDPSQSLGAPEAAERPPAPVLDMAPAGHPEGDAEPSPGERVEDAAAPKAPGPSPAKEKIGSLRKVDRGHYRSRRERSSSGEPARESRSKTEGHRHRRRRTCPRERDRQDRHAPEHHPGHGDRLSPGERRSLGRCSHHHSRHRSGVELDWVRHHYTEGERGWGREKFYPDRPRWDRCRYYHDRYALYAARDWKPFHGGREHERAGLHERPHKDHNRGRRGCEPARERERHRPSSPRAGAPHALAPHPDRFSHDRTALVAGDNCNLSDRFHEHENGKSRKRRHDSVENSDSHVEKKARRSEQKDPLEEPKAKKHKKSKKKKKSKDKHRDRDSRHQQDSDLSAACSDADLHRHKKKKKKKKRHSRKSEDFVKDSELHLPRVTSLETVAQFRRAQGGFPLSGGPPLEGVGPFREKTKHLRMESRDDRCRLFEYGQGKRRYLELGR
Outline: (§1)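 HEK293T lysate (495 µg per sample, in Tris/CHAPS/IGEPAL buffer with protease inhibitors) was exposed in triplicate for 3 h to fragment at 200 µM or to vehicle, then to Biotin-Ahx-Ub-VS at 0.5 µM final for 1 h. Labelled DUBs were enriched on NeutrAvidin, digested with LysC and trypsin, and analysed by diaPASEF LC-MS/MS. Spectronaut label-free quantities were normalised to the global median, and values are average log2 ratios of fragment over vehicle from an unpaired t-test. Only proteins with ≥2 unique peptides were used.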

USP46 = USP46 (UniProt P62068)
Outline: as §1

USP47 = target: T2, USP47 (UniProt Q96K76)
T2 sequence (whole entry): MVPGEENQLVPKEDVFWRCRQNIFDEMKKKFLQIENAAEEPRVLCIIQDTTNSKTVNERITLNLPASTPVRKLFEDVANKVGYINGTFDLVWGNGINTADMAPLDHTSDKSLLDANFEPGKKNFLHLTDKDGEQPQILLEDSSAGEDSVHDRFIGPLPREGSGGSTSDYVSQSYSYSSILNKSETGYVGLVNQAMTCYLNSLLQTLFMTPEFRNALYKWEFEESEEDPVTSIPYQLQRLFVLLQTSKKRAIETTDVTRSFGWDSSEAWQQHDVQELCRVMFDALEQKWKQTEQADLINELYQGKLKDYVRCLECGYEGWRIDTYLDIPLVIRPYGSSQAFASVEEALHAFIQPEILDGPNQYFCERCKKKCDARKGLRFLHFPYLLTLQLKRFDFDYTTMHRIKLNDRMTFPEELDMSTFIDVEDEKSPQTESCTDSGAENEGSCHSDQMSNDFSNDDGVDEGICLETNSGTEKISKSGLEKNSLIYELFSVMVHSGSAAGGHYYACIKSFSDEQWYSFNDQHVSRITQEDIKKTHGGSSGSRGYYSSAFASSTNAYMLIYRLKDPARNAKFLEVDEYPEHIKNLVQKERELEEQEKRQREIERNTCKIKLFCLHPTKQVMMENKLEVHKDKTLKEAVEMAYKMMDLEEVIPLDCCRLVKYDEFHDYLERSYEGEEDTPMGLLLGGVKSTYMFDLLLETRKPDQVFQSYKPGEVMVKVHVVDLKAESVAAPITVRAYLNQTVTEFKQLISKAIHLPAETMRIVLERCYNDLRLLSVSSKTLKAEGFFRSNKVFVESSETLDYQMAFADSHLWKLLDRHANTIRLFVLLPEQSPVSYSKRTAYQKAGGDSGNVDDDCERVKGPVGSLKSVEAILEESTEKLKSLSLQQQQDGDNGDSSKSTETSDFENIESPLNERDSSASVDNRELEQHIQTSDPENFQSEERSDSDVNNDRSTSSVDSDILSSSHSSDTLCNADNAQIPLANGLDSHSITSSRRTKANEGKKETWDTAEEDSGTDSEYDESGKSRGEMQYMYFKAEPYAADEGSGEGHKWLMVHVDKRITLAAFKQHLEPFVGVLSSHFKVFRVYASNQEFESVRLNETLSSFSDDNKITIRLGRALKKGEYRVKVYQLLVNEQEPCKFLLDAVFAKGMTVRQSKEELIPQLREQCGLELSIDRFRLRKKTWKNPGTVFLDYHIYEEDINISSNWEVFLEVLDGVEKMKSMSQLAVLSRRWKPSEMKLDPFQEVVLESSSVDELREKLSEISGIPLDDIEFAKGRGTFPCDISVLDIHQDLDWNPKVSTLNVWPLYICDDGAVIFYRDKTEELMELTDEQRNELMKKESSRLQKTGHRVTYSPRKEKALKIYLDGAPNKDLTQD
Outline: as §1

USP48 = target: T3, USP48 (UniProt Q86UV5)
T3 sequence (whole entry): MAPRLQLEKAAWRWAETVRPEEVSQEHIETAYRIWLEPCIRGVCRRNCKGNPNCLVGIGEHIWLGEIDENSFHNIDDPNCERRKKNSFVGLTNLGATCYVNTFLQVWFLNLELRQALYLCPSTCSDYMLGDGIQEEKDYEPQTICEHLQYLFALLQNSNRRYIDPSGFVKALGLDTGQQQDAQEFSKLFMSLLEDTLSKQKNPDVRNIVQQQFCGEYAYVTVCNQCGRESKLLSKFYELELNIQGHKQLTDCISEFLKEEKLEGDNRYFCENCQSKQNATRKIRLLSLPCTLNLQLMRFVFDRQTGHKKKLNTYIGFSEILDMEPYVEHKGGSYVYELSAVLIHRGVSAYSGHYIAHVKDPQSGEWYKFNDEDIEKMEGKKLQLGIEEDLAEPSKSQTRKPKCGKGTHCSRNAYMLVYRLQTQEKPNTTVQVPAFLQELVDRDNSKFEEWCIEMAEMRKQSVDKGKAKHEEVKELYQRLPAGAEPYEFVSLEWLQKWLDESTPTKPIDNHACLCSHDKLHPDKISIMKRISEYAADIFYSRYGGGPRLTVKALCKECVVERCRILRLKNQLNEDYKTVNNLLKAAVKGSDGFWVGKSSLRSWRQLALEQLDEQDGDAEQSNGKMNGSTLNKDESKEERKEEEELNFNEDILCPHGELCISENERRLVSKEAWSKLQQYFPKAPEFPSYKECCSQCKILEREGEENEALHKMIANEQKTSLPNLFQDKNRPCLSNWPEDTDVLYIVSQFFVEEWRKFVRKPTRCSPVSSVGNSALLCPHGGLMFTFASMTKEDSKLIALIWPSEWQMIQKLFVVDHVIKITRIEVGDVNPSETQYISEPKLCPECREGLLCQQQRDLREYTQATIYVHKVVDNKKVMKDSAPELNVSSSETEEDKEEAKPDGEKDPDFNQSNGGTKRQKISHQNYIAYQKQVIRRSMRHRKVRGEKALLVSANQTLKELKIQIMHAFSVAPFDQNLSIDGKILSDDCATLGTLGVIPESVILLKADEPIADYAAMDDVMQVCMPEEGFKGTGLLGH
Outline: as §1

USP5 = target: T4, USP5 (UniProt P45974)
T4 sequence (whole entry): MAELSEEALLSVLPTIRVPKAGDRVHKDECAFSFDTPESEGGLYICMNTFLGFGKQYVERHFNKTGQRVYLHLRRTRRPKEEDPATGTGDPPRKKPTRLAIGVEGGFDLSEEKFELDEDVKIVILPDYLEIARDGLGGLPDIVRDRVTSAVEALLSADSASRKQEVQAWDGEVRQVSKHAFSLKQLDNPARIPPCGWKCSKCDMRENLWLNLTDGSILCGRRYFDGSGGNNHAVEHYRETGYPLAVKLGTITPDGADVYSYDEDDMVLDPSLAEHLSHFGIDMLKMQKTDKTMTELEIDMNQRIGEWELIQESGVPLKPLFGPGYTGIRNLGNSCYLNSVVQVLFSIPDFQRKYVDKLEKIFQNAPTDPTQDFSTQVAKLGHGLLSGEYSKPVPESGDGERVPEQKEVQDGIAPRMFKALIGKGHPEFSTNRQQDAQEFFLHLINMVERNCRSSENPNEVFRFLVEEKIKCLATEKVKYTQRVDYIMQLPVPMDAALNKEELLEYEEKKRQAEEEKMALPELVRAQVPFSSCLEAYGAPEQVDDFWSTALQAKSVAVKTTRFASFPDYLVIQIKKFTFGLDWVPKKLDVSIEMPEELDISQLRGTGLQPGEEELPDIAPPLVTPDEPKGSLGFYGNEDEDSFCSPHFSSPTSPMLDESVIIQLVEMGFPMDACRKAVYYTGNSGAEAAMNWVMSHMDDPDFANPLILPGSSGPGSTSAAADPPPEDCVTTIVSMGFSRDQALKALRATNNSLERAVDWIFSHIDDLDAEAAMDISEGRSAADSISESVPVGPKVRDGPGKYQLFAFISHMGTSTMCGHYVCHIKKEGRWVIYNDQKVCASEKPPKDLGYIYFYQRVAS
Outline: as §1

USP54 = USP54 (UniProt Q70EL1)
Outline: as §1

USP7 = USP7 (UniProt Q93009)
Outline: as §1

USP8 = target: T5, USP8 (UniProt P40818)
T5 sequence (whole entry): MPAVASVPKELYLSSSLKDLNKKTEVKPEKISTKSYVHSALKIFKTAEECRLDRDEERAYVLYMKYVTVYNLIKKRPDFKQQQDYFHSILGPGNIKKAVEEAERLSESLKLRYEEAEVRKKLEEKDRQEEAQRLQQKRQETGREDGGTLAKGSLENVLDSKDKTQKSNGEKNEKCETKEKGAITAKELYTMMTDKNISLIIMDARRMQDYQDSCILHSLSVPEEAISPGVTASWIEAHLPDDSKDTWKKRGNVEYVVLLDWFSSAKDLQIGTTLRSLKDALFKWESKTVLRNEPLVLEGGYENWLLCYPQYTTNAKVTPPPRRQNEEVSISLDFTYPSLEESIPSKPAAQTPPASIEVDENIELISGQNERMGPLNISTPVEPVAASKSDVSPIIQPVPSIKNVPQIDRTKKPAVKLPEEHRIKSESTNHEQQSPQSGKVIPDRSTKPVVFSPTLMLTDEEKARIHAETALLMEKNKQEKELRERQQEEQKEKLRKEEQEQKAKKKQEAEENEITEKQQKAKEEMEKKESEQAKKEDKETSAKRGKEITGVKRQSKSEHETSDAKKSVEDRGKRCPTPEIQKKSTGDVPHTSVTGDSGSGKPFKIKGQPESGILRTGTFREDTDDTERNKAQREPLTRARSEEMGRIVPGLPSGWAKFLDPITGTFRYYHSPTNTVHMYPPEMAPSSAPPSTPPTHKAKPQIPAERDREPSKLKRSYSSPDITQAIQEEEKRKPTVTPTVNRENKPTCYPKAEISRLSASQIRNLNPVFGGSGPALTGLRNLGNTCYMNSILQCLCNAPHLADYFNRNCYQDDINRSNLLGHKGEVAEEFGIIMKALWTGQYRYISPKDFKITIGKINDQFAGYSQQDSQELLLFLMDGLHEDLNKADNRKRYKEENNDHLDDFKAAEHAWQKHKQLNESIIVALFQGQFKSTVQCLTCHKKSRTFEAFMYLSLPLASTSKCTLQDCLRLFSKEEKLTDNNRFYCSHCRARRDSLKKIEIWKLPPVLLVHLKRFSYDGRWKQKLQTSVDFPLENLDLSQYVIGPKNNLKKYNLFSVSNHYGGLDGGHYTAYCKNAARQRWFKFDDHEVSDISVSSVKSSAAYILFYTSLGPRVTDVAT
Outline: as §1

Measured: log2 ratio of Biotin-Ahx-Ub-VS probe labelling

Chain of USP7 (Q93009 whole entry, looked up): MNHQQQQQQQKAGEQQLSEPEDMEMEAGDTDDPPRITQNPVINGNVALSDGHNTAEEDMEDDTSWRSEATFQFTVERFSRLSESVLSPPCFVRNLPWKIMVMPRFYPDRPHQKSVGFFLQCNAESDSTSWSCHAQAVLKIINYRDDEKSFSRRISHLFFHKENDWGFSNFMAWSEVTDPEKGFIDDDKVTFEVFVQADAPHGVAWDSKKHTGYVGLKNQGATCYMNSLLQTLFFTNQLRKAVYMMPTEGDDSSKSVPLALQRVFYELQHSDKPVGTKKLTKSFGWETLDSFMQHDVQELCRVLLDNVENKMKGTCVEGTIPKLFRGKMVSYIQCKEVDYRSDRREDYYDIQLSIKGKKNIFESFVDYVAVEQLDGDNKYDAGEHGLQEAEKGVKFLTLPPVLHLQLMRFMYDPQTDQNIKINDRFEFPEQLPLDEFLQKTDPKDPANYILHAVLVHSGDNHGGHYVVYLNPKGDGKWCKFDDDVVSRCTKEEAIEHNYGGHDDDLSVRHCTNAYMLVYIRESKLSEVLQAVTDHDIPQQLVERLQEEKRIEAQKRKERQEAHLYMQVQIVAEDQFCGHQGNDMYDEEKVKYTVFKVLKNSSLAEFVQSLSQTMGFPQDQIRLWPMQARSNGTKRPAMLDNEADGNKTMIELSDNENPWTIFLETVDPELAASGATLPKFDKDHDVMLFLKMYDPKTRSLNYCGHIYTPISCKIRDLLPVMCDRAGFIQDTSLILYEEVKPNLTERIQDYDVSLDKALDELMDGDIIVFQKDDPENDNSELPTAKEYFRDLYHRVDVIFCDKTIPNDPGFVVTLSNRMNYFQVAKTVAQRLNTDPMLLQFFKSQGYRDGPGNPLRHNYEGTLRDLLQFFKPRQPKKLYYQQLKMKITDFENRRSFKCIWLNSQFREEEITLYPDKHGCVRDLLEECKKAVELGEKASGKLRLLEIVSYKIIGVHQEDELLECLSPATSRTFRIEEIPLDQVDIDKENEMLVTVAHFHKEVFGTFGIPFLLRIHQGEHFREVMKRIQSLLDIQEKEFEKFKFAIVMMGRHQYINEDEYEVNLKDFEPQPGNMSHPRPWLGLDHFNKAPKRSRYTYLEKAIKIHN
Chain of USP46 (P62068 whole entry): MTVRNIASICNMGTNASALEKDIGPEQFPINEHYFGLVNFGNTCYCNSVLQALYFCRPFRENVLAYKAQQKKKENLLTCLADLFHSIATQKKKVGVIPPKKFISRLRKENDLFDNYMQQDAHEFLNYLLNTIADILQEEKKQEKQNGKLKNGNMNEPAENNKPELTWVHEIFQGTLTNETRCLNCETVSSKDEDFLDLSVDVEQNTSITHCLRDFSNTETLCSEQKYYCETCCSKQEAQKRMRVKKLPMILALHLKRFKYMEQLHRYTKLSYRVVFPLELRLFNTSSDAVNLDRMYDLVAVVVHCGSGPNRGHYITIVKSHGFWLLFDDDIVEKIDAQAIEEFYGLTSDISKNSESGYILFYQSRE
Chain of USP54 (Q70EL1 whole entry): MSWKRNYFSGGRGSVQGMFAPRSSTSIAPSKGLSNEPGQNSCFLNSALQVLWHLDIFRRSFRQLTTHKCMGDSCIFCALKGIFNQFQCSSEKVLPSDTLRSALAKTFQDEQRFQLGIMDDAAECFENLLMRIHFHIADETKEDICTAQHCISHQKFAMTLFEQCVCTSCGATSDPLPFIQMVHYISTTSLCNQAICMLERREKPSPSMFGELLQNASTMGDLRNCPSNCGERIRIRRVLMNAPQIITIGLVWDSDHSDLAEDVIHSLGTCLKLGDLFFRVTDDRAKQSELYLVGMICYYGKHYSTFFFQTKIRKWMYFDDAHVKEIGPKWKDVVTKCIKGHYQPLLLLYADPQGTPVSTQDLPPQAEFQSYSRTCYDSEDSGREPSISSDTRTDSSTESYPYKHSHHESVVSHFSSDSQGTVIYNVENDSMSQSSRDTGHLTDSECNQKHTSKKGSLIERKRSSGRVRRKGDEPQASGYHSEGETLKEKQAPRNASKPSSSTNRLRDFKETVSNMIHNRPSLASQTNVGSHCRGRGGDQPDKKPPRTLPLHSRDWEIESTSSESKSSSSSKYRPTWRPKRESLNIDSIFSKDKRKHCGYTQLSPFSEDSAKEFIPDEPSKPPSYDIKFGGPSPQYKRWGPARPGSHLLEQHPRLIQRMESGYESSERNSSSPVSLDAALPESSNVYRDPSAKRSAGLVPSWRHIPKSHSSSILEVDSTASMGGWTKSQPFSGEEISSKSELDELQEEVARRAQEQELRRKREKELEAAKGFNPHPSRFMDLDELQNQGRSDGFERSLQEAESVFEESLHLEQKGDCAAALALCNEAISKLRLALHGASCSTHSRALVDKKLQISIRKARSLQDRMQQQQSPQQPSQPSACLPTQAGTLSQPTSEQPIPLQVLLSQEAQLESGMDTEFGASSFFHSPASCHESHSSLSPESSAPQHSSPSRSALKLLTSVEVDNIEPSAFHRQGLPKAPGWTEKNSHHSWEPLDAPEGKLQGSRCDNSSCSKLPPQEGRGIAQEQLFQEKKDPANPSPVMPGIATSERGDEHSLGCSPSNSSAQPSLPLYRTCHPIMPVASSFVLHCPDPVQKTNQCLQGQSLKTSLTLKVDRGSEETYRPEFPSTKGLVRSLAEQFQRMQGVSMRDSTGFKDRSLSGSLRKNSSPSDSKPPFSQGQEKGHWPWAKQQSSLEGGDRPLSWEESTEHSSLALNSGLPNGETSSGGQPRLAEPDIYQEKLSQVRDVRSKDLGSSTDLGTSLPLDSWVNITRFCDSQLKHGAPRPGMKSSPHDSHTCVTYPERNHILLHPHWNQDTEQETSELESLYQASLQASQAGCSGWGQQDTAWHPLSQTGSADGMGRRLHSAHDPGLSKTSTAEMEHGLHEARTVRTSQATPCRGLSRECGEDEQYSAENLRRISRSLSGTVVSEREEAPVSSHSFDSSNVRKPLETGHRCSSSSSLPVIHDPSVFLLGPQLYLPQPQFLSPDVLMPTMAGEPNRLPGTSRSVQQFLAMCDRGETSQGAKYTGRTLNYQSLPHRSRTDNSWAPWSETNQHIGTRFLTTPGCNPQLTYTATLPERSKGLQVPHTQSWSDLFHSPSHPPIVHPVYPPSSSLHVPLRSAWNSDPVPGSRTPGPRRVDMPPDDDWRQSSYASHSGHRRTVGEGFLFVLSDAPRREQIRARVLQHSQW

O=C(CCl)N1CCC(c2noc3cc(F)ccc23)CC1
active: USP7 -1.81
inactive: USP42 0.542 | USP46 -0.343 | USP47 -0.18 | USP48 -0.806 | USP5 0.182 | USP54 0.351 | USP8 -0.0714
